Test results as given in PubChem BioAssay AID1159524 (National Center for Advancing Translational Sciences (NCATS), 2015).
The whole screen tested about 410,000 compounds, of which about 5,100 (1.2%) were called active. Entries that show only a call come without a potency. Not shown: some 8% with an inconclusive outcome. The sample holds actives, similar compounds and a random draw of the others, so the mix is not that of the screen. Calls come from the whole dose curve; tested in HEK293T cells.

Experiment: High Throughput Screening for Foot and Mouth Disease Virus Antivirals; note: read-out not given here; nearly all actives have a fitted effect of over 45% in size
Conditions: FMDV antiviral cell-based qHTS; series mostly up to 57.9 µM
Potency is the fitted concentration of half-maximal effect.

SMILES	Potency
COc1ccccc1NC(=O)c1oc2ccccc2c1NC(=O)COc1ccccc1OC	inactive
COc1ccc(NC(=O)Nc2cccc(-c3noc(C)n3)c2)cc1	inactive
Cc1cc(-c2n[nH]c(=S)n2/N=C/C(Br)=C/c2ccccc2)n[nH]1	35.5 µM (active)
Cc1onc(-c2c(F)cccc2Cl)c1C(=O)Nc1cccc(S(=O)(=O)N2CCCCC2)c1	inactive
CC(C)NC(=O)N1CC[C@@]2(CCCN(C(=O)c3ccco3)C2)C1	inactive
CC(=O)c1c(C)[nH]c(C(=O)Nc2cc(S(=O)(=O)N(C)C)ccc2C)c1C	inactive
CCN(Cc1ccncc1)C(=O)[C@@H](CO)c1ccccc1	inactive
CC(=O)Nc1cccc(NC(=O)CSc2cn(CC(=O)N3CCCC3)c3ccccc23)c1	inactive
COc1cccc(N2CCN(C3CC(=O)N(c4ccc(Cl)cc4)C3=O)CC2)c1 (stereo not drawn)	inactive
CCOc1ccc(NC(=O)C2CCCN(C(=O)Nc3ccccc3)C2)cc1 (stereo not drawn)	inactive
COc1cn(CC(=O)Nc2cccc(C)c2C)c(CN2CCCCC2)cc1=O	inactive
C=CCN1C(=O)NC(=O)/C(=C/c2ccc(OCC(=O)Nc3ccc(C)cc3)cc2)C1=O	inactive
COCC(=O)Nc1cc(C(=O)N2CCCC(c3ccccc3)CC2)c2c(c1)nc(-c1ccncc1)n2C (stereo not drawn)	inactive
O=C(O)c1ccc(N/N=C/c2ccc3ncccc3c2)cc1	2.82 µM (active)
CCC(Oc1ccccc1)C(=O)OCC(=O)Nc1c(C)nn(-c2ccccc2)c1C (stereo not drawn)	inactive
O=C(CSCc1cnn(-c2ccccc2)c1-n1cccc1)NCc1ccc(Cl)cc1	inactive
Cc1ccc(S(=O)(=O)c2nc(-c3ccco3)oc2SCC(=O)Nc2ccc(F)cc2)cc1	inactive
CCn1c(CSc2nc(C)cc(C)n2)nnc1SCC(N)=O	inactive
OCC1CCCN(c2nc3cc4c(cc3cc2CNCc2cccs2)OCO4)C1 (stereo not drawn)	inactive
COc1ccc(OC)c(-c2csc(-c3c(N)c(C(=O)c4ccccc4)n4ccccc34)n2)c1	inactive
CCOC(=O)c1c(C)[nH]c(C)c1S(=O)(=O)N1CCC(C(=O)Nc2ccc(C)c(Cl)c2)CC1	inactive
COc1ccc(CNC(=O)c2ccc(-c3cccnc3)c3ccoc23)cc1OC	22.4 µM (active)
COc1ccc(OCCCn2c(C)nc3cc(C)c(C)cc32)cc1	inactive
COc1cc(/C=C/C2=CC(C)(C)NC(=S)N2)cc(OC)c1OC	inactive
CCN(C(=O)Nc1cccc2ccccc12)c1ccccc1	inactive
COc1ccccc1C1CN(CCNC(=O)C2=CCCC2)Cc2ccccc2O1 (stereo not drawn)	inactive

SMILES	Potency
CCOC(=O)CNc1nc2ccccc2n2c(C)nnc12	inactive
COc1ccc(F)c(CN2CCC3(CCC(CNC(=O)c4ccn(C)n4)O3)CC2)c1 (stereo not drawn)	inactive
C=CCN1CCC2(C)c3cc(O)ccc3CC1[C@@H]2C (stereo partly drawn)	inactive
CN(C(=O)CN1CCN(c2cc(-c3ccc(OCc4ccccc4)cc3)ncn2)CC1)c1ccccc1	25.1 µM (active)
CCCCNC(=O)CN1C(=O)NC(Cc2ccccc2)(Cc2ccccc2)C1=O	inactive
Cc1cc(=O)[nH]c(SCc2ccc(Cl)cc2)n1	inactive
CCOC(=O)c1cc(C)nc(S(C)(=O)=O)c1C#N	35.5 µM (active)
Cc1ccccc1Cn1nc(C)c(NC(=O)c2cc(-c3ccc(F)cc3)on2)c1C	inactive
CCN(CC)c1ccc(NC(=O)CN2CCN(c3ccccn3)CC2)cc1	inactive
Cc1csc2nc(COC(=O)c3ccccc3NC(=O)c3ccccc3Cl)cc(=O)n12	inactive
Cc1ccc(OCCC(=O)OCC(=O)N2c3ccccc3NC(=O)C2(C)C)cc1	inactive
COc1ccc(C2CC(=O)N(Cc3ccccc3C)c3c2c(C)nn3-c2nc(C)cc(C)n2)c(OC)c1 (stereo not drawn)	inactive
CC(C)CCNC(=O)c1ccc2c(Cl)c3c(nc2c1)CCC3	inactive
N#Cc1cccc(-c2ccc3ncnc(NCc4cccs4)c3c2)c1	inactive
Cc1nc2cnc(Nc3ccccc3)nc2n(C[C@H]2CCCO2)c1=O	inactive
CCS(=O)(=O)N(C)[C@@H]1c2cc(C#N)ccc2OC(C)(C)[C@H]1O	inactive
Cc1ccc(S(=O)(=O)N(C)CC(=O)NCCc2c[nH]c3ccccc23)cc1	15.8 µM (active)
COc1ccc(CCNc2nc3ccc(C)cc3n3cnnc23)cc1OC	inactive
O=C(c1ccc2c(c1)N(Cc1ccc(Cl)cc1)C(=O)c1ccccc1S2(=O)=O)N1CCCCC1	inactive
COc1ccc(CNC(=O)c2c[nH]c3c(OC)cc(OC)cc3c2=O)cc1	inactive
O=C(Nc1ccc(CSc2ccccc2)cc1)c1ccc(CN2CCOCC2)cc1	5.01 µM (active)
Cc1c(C(=O)Nc2cccc(Cl)c2)oc2ccc(S(=O)(=O)N3CCOCC3)cc12	inactive
O=C(c1cc(C(F)(F)F)cc(C(F)(F)F)c1)N1CCC2(CC1)CN(c1ccncc1)C2	inactive
COc1ccccc1C(=O)OCC(=O)NCCNC(=O)COC(=O)c1ccccc1OC	inactive
COc1ccccc1CN1CC2(CCN(S(=O)(=O)c3ccccc3)CC2)C1	inactive
Cc1nc2cnc(N3CCN(C)CC3)nc2n(CCC#N)c1=O	inactive

SMILES	Potency
c1cnc(NC2C3CC4CC(C3)CC2C4)nc1 (stereo not drawn)	inactive
COc1cccc(Nc2ncc3ncc(=O)n(C4CC4)c3n2)c1	inactive
Cc1cnc(CNc2ncncc2-c2ccccc2Cl)cn1	inactive
CCCCN1CC(c2nc3ccccc3n2CCCCOc2ccc(C)cc2C)CC1=O (stereo not drawn)	39.8 µM (active)
CC(=O)c1ccc(NC(=O)CCc2nc(-c3ccc(C)cc3)no2)cc1	inactive
Cc1ccc(CC(=O)Nc2cccc(C#N)c2)cc1	inactive
COCCCNC(=O)c1ccc(NC(=O)c2nsc3ccccc23)cc1	inactive
CC1C(=O)N(Cc2ccccc2)c2ccccc2N1C(=O)c1ccccc1 (stereo not drawn)	31.6 µM (active)
NC1=CC(=O)C(=O)c2cccnc21	39.8 µM (active)
CCOc1ccc(N(Cc2ccccc2)C(=O)c2nc(S(C)(=O)=O)ncc2Cl)cc1	15.8 µM (active)
CCN(C(=O)CSc1nnnn1-c1ccccc1OC)C1CCS(=O)(=O)C1 (stereo not drawn)	inactive
O=C(COc1ccc2ccc(=O)oc2c1)NCC(O)c1ccccc1 (stereo not drawn)	inactive
CCN1CCN(C(=O)CCN2C(=O)c3ccccc3C2=O)CC1	inactive
CN1CCN2c3ccccc3Cc3ccccc3[C@@H]2C1	inactive
COCCn1c(SCC(=O)c2cc(C)ccc2C)nc2cc(C(=O)NC3CCCC3)ccc2c1=O	inactive
CCn1cc(C(=O)NCc2ccccc2)c(=O)c2cc(S(=O)(=O)N3CCCCC3)ccc21	inactive
c1ccc2c(NC3C4CC5CC(C4)CC3C5)nc(N3CCOCC3)nc2c1 (stereo not drawn)	25.1 µM (active)
O=C1C(c2ccccn2)=[N+]([O-])c2ccccc21	inactive
CCCCn1c(SCC(=O)N2CCCC2=O)nc2cc(S(N)(=O)=O)ccc21	inactive
COc1ccc(C(C(=O)NC2CCCCC2)N(C(=O)CCl)c2ccccc2Cl)cc1 (stereo not drawn)	inactive
Cc1cc(C(=O)CCl)c(C)n1CC1COc2ccccc2O1 (stereo not drawn)	12.6 µM (active)
Cc1ccc(C(=O)N/C(=C\c2ccco2)C(=O)NC2CCS(=O)(=O)C2)cc1 (stereo not drawn)	inactive
CCN1C(=O)C(=Cc2c(C)n(CC(=O)NCC3CCCO3)c3ccccc23)C(=O)N(CC)C1=S (stereo not drawn)	25.1 µM (active)
Cn1c(=O)c2c(nc(SCC(=O)Nc3ccc(F)cc3)n2Cc2ccccc2)n(C)c1=O	inactive
Cn1cnc([N+](=O)[O-])c1Nc1ccccc1O	inactive
Cn1cnc([N+](=O)[O-])c1Sc1ccccc1	28.2 µM (active)

SMILES	Potency
C/C(=N\NC(=O)c1ccccc1F)c1ccccn1	12.6 µM (active)
O=C(c1csnn1)N1CCC[C@@]2(CCN(Cc3nccs3)C2)C1	inactive
CC(C)C1=CC2=CC[C@H]3[C@](C)(C(=O)O)CCC[C@]3(C)C2CC1 (stereo partly drawn)	inactive
Cc1ccn(CCC(=O)N2c3ccccc3CC2C)n1 (stereo not drawn)	inactive
Cc1cccc(N2CCN(C(=O)c3cnc(N4CCCC4)nc3C)CC2)c1C	inactive
C=C1C([C@@]2(C)C(OC(C)=O)CC(=O)O[C@@](C)(COC(C)=O)C2CC(=O)OC)C(OC=O)C(OC(=O)C(O)C(C)CC)[C@]2(C)C(c3ccoc3)CC(=O)C12O (stereo partly drawn)	inactive
CC(C)S(=O)(=O)c1oc(-c2ccc(F)cc2)nc1S(=O)(=O)c1ccc(F)cc1	31.6 µM (active)
Cc1ccc(SCC(=O)Nc2ccc3oc(-c4ccccc4F)nc3c2)cc1	inactive
O=c1c(-c2ccc(F)cc2)nc2cnc(N3CCOCC3)nc2n1-c1ccccc1	inactive
CCNc1ccc(C(=O)OCC(=O)N2c3ccccc3NC(=O)C2(C)C)cc1[N+](=O)[O-]	20 µM (active)
CCc1ccccc1NC(=O)N1CCC2(CC1)Oc1ccccc1C(=O)N2Cc1ccccc1F	inactive
Cc1nc(/N=C(\N)NC(=O)NC2CCCCC2)nc2ccccc12	31.6 µM (active)
Cc1ccc(-n2nc(C)c3c(C)cc(=O)n(CC(=O)Nc4ccc(C(C)C)cc4)c32)cc1	inactive
COc1cccc(CNc2nccn(-c3ccc(OC)c(OC)c3)c2=O)c1	inactive
N[C@@H](C(=O)O)c1ccc(P(=O)(O)O)cc1	inactive
c1ccc2c(c1)[I+]c1ccccc1-2	inactive
O=C(CCl)Nc1ccc(Sc2ccc(NC(=O)CCl)cc2)cc1	7.94 µM (active)
Nc1nc2c(ncn2[C@@H]2O[C@H](COP(=O)(O)OP(=O)(O)OP(=O)(O)O)[C@@H](O)C2O)c(=O)[nH]1 (stereo partly drawn)	inactive
CCc1ccc(CNC(=O)c2ccc(CS(=O)c3ccc(Br)cc3)o2)cc1 (stereo not drawn)	inactive
c1ccc(-c2cnc(CN3CCN(c4ccccc4)CC3)o2)cc1	inactive
Cc1[nH]c(=O)c(C(=O)/C=C/c2ccccc2)c2c1CCCC2	12.6 µM (active)
Cc1cc(NC(=O)c2cccc(Cl)c2)ccc1-c1cc2ccccc2oc1=O	inactive
COC(=O)[C@@H]1C[C@H](NC(=O)c2ccccc2C(F)(F)F)CN1Cc1cccc(O)c1	inactive
Cc1ccc(-n2c(=O)c3cccnc3n2CC(=O)NCc2ccc(F)cc2)cc1C	inactive
Cc1cnc(C(=O)N2CCOc3ccc(CN4CCCC(C(=O)c5cccnc5)C4)cc3C2)[nH]1 (stereo not drawn)	inactive
